FLuc inh: inhibitors of firefly (Photinus pyralis) luciferase; P08659; purified P. pyralis luciferase, luminescence, biochemical; Potency, µM (highest dose often 115 µM), usual class: inhibitors; hit rate 2.5% among 76,000; AID 1347043; note: nearly all actives have a fitted effect of over 65% in size
Target sequence (P08659 whole entry, looked up): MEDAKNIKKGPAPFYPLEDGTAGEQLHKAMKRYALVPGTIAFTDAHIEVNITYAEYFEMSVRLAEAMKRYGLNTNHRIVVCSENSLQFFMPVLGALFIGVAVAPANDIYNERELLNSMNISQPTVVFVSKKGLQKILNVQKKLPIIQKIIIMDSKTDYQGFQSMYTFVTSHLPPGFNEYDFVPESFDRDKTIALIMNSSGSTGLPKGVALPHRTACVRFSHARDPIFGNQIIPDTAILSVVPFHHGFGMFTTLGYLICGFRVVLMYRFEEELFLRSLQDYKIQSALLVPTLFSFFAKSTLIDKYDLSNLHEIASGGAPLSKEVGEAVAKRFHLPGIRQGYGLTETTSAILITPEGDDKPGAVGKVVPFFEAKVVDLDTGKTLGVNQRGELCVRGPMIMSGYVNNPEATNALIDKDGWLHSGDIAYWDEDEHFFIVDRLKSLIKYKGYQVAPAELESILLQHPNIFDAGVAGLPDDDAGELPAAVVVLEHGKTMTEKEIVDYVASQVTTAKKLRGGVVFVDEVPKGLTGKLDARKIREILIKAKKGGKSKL
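Purified 10nM P. pyralis luciferase with 10uM D-luciferin and 10uM ATP in 50mM Tris acetate pH 7.5, 10mM Mg acetate, 0.01% Tween-20, 0.05% BSA. qHTS titration; luminescence read by CCD imager.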
NIH3T3 tox: NIH 3T3 cell cytotoxicity | AID 1345082 | Potency, µM (doses to about 96.7 µM), hits mostly inhibitors | NIH 3T3 viability, CellTiter-Glo ATP luminescence, 48-72 h | hit rate 4.3% among 94,000; note: nearly all actives have a fitted effect of over 55% in size
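Mouse fibroblast NIH 3T3 cells, 400 per well, received compound via pintool and were incubated for 48 or 72 hr prior to CellTiter-Glo ATP luminescence measurement.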
HEK293 tox: kills HEK 293 cells. hit rate 6.6% among 94,000. HEK 293 viability, ATP luminescence (CellTiter-Glo), 48-72 h. Potency, µM (doses to about 115 µM), actives largely listed as inhibitors. AID 1345083; note: nearly all actives have a fitted effect of over 60% in size
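Cytotoxicity was scored by loss of ATP-coupled luminescence (CellTiter-Glo) in HEK 293 cells. Compound treatment ran 48 or 72 hr at 37 degree Celsius, 5% CO2, 95% humidity.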
GPT2 inhibitor: blocks human glutamate pyruvate transaminase 2. Q8TD30. Potency, µM (doses to about 57.7 µM), most hits filed as inhibitors. hit rate 0.25% among 100,000. AID 1671188. Recombinant GPT2, coupled pyruvate oxidase/HRP Amplex Red fluorescence; note: nearly all actives have a fitted effect of over 60% in size
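Fluorescence of coupled pyruvate oxidase/HRP/Amplex Red system (50uM Amplex, 30 min, dark) reports pyruvate formed by GPT2. Enzyme reaction: 10ng/uL GPT2, 2mM L-alanine, 250uM a-KG, 30 min room temperature, pH 7.5; 50uM AOA control.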
NPR1 antag: blocks ANP-stimulated signaling of human Npr1 receptor; P16066; HEK293 hNpr1 GloSensor cGMP, ANP-stimulated luminescence; Potency, µM (top dose mostly 46.3 µM), usual class: inhibitors; hit rate 1.6% among 76,000; AID 1347048; calls by dose curve; note: nearly all actives have a fitted effect of over 60% in size
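HEK293 cells stably expressing human Npr1 and cGMP GloSensor pGS-40F, loaded 2 h with 2% GloSensor reagent, given compound 30 min at room temperature. Luminescence read before and 20 min after 0.1 nM hNppA.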
Npr1 antag conf: hNpr1 antagonism, confirmation assay; Potency, µM (highest dose often 57.6 µM), most hits filed as inhibitors; hit rate 76% among 1,400; shares compounds with NPR1 antag; HEK293 hNpr1 cGMP GloSensor luminescence, ANP-stimulated; calls by dose curve; note: nearly all actives have a fitted effect of over 70% in size
NPR2 antag: selectivity test of Npr1 antagonists against human Npr2. HEK293 hNpr2 GloSensor cGMP luminescence, CNP-stimulated. Potency, µM (doses to about 57.6 µM), most hits filed as inhibitors. AID 1347046. hit rate 67% among 1,400. shares compounds with NPR1 antag; calls by dose curve; note: nearly all actives have a fitted effect of over 70% in size
FLuc inh counter: FLuc enzyme inhibition, Npr1 counter-screen; AID 1347047; purified FLuc enzyme, luminescence, Km substrate; Potency, µM (highest dose often 57.6 µM), most hits filed as inhibitors; shares compounds with NPR1 antag; hit rate 0.7% among 1,400
GloSensor cGMP: control cell line activity, Npr1 antagonist counter-screen. shares compounds with NPR1 antag. HEK293 GloSensor cGMP, SNP-stimulated, luminescence. Potency, µM (series often up to 57.6 µM), actives largely listed as inhibitors. hit rate 69% among 1,400; calls by dose curve; note: nearly all actives have a fitted effect of over 70% in size
Numbers stand for hits. The list is not random: actives were taken first. Their share in the collection is about 10%. Unless noted, calls come from the whole dose curve; as a rule, active = well fitted curve in the direction sought with a large enough effect; inconclusive = small, poorly fitted or top-dose-only effect, or another doubt; inactive = no such curve, though single readings can be large; an effect the other way counts as inactive or inconclusive.

`COc1cccc(OC)c1OCCNCC1CSc2ccccc2O1` (centres undefined) gave GPT2 inhibitor inactive.
O=C(c1cccn2nccc12)N1CCOCC1 was read as FLuc inh inactive, NIH3T3 tox inactive, HEK293 tox inactive, GPT2 inhibitor inactive and NPR1 antag inactive.
Screening COc1ccccc1-c1cnc(NC(=O)c2cccnc2)c2c1CCO2 returned FLuc inh inactive, NIH3T3 tox inconclusive, HEK293 tox inactive, GPT2 inhibitor inactive and NPR1 antag inactive.
`Cc1cc(F)ccc1-c1[nH]nc2ncc(-c3cccnc3)nc12` gave FLuc inh inactive, NIH3T3 tox inactive, HEK293 tox inconclusive, GPT2 inhibitor inactive and NPR1 antag inactive.
`COCc1cc(NCCSCc2ccccc2C)ncn1` gave FLuc inh inactive, NIH3T3 tox inconclusive, HEK293 tox inconclusive, GPT2 inhibitor inactive, NPR1 antag 11.2µM, Npr1 antag conf 21.7µM, NPR2 antag 19.3µM, FLuc inh counter inactive and GloSensor cGMP 15.3µM.
For O=C(N1CCCN(c2cc(-c3ccc(Cl)cc3)[nH]n2)CC1)C1(c2ccccc2)CC1 the results were FLuc inh inactive, NIH3T3 tox 35µM, HEK293 tox 40µM, GPT2 inhibitor inconclusive, NPR1 antag inconclusive, Npr1 antag conf 19µM, NPR2 antag 19µM, FLuc inh counter inactive and GloSensor cGMP 17µM.
`COc1cc(CN2CCC(C)(c3noc(C4CCOCC4)n3)CC2)cc(OC)c1` gave FLuc inh inactive, NIH3T3 tox inactive, HEK293 tox inactive, GPT2 inhibitor inconclusive, NPR1 antag inconclusive, Npr1 antag conf inconclusive, NPR2 antag inconclusive, FLuc inh counter inactive and GloSensor cGMP inactive.
COc1cccc(-c2ccc(CN3C4CCC3CN(C(=O)c3ccncc3)C4)cc2)c1 was read as NIH3T3 tox inconclusive, HEK293 tox inconclusive, GPT2 inhibitor inactive, Npr1 antag conf 12µM, NPR2 antag 15µM, FLuc inh counter inactive and GloSensor cGMP 14µM.
Screening O=C(CCc1ccccc1)N1CCC(Cc2nc(-c3ccc(F)cc3)no2)CC1 returned FLuc inh inactive, NIH3T3 tox inconclusive, HEK293 tox 45µM, GPT2 inhibitor inactive, NPR1 antag 5µM, Npr1 antag conf 6.1µM, NPR2 antag 7.7µM, FLuc inh counter inactive and GloSensor cGMP 5.4µM.
Screening CC(C)(C)c1noc(-c2nnn3c2COC(c2ccc(Cl)cc2)C3)n1 (centres undefined) returned FLuc inh inactive, NIH3T3 tox inconclusive, HEK293 tox inconclusive, GPT2 inhibitor inactive, NPR1 antag inconclusive, Npr1 antag conf 19.3µM, NPR2 antag inconclusive, FLuc inh counter inactive and GloSensor cGMP inactive.
CCc1ccc(C(=O)N2CCC(Cc3nc(-c4ccc(F)cc4)no3)CC2)cc1 was read as FLuc inh inactive, NIH3T3 tox inconclusive, HEK293 tox inconclusive, GPT2 inhibitor inactive, NPR1 antag 1.3µM, Npr1 antag conf 1.5µM, NPR2 antag 1.7µM, FLuc inh counter inactive and GloSensor cGMP 1.5µM.
Screening COc1cccc(-c2cnc3n[nH]c(-c4ccc(F)cc4C)c3n2)c1 returned FLuc inh inactive, NIH3T3 tox inconclusive, HEK293 tox inactive, GPT2 inhibitor inactive and NPR1 antag inactive.
For COC(=O)c1ccc2nc(C[C@@H]3C[C@@H](C(C)C)[C@H](CNC(=O)C4CCC4)C=C3C)[nH]c2c1 the results were FLuc inh inactive, NIH3T3 tox inconclusive, HEK293 tox inconclusive, GPT2 inhibitor inactive and NPR1 antag inactive.
For COCCc1nncn1C1CCN(C(=O)c2ccc(F)c(Cl)c2)CC1 the results were FLuc inh inactive, NIH3T3 tox inconclusive, HEK293 tox inactive, GPT2 inhibitor inactive and NPR1 antag inactive.
`COc1ccc(C(=O)N2CCN(c3cc(-c4ccc(Cl)cc4)[nH]n3)CC2)cc1` gave FLuc inh inactive, NIH3T3 tox 7.08µM, HEK293 tox 35.5µM, GPT2 inhibitor inactive, NPR1 antag 8.91µM, Npr1 antag conf 15.3µM, NPR2 antag 17.2µM, FLuc inh counter inactive and GloSensor cGMP 10.9µM.
Cc1ccc(N2CCN(C(=O)C3CCCN(c4cnn(Cc5ccccc5)c(=O)c4)C3)CC2)cc1 (centres undefined) was read as FLuc inh inactive, NIH3T3 tox inconclusive, HEK293 tox 25µM, GPT2 inhibitor inactive, NPR1 antag 10µM, Npr1 antag conf 17µM, NPR2 antag 19µM, FLuc inh counter inactive and GloSensor cGMP 15µM.
Screening Cc1ccc(OCC(=O)N2CCC(Cc3nc(-c4ccc(F)cc4)no3)CC2)cc1 returned FLuc inh inactive, NIH3T3 tox inconclusive, HEK293 tox inconclusive, GPT2 inhibitor inactive, NPR1 antag 7.9µM, Npr1 antag conf 11µM, NPR2 antag 12µM, FLuc inh counter inactive and GloSensor cGMP 9.7µM.
For CC1=C(C(=O)OC(C)C)C(c2ccc(Cl)cc2)N2C(CC(=O)N3CCCC3)=CSC2=N1 (centres undefined) the results were FLuc inh inactive, NIH3T3 tox inconclusive, HEK293 tox inconclusive, GPT2 inhibitor inactive, NPR1 antag inconclusive, Npr1 antag conf inactive, NPR2 antag inconclusive, FLuc inh counter inactive and GloSensor cGMP inactive.
`COc1ccc(C(=O)N2CCC(Cc3nc(-c4ccc(F)cc4)no3)CC2)c(OC)n1` gave FLuc inh inactive, NIH3T3 tox inconclusive, HEK293 tox inconclusive, GPT2 inhibitor inactive, NPR1 antag 2.8µM, Npr1 antag conf 3.4µM, NPR2 antag 4.8µM, FLuc inh counter inactive and GloSensor cGMP 4.8µM.
`COCCN1CCN(C[C@@H]2C=C(C)[C@H](Cc3nnc(-c4cccnc4)o3)C[C@H]2C(C)C)CC1` gave FLuc inh inactive, NIH3T3 tox inconclusive, HEK293 tox inconclusive, GPT2 inhibitor inconclusive and NPR1 antag inactive.
`CN(Cc1cccnc1)c1ccc2ncc(Nc3cc(F)cc(N4CCOCC4)c3)n2n1` gave FLuc inh inactive, NIH3T3 tox 28.2µM, HEK293 tox inconclusive, GPT2 inhibitor inconclusive, NPR1 antag inconclusive, Npr1 antag conf 35.3µM, NPR2 antag inconclusive, FLuc inh counter inactive and GloSensor cGMP inconclusive.

High-throughput results (PubChem)
